From PubChem BioAssay
Rows were chosen to be rich in hits. Some 0.37% of all compounds tested hit in one or more screens of this group.
Vif-APOBEC3G blk: blocks the Vif interaction with human APOBEC3G; AID 602310; HeLa A3G-eYFP + Vif (tagged APOBEC3G with the HIV-1 protein that degrades it), YFP fluorescence, overnight; hit rate 0.076% among 410,000; Q9HC16; Potency, µM (doses to about 46.1 µM), most hits filed as inhibitors; note: nearly all actives have a fitted effect of over 60% in size
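HeLa cells stably expressing Vif and C-terminally eYFP-tagged A3G, seeded overnight at 37 deg C, then exposed to compound by pintool overnight at 37 deg C. Rise in yellow fluorescence (Ex 488/Em 500-530, Acumen) marks blocked Vif-driven A3G degradation.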
MBNL1-CUG inh: blocks human MBNL1 binding to CUG repeat RNA; Q9NR56; TR-FRET MBNL1-His/biotin-(CUG)12 binding, 665/545 ratio; Potency, µM (doses to about 57.5 µM), actives largely listed as inhibitors; hit rate 0.036% among 280,000; active = well fitted inhibition curve with a large enough effect in the signal ratio, with a control signal flat, not every such curve was filed as active; inconclusive = small, poorly fitted or top-dose-only effect, or effect the other way, or a change in a side signal; inactive = no such curve, though single readings can be large or run the other way; the % refers to the signal ratio
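MBNL1-His + Biotin-(CUG)12, cpd titration 92 nM–58 uM; Tb anti-His Ab 0.055 ng/ul, SA-XL665 5 nM (final); 60 min RT; ratiometric 665/545 nm, Ex 340 nm; normalized to buffer and full-complex controls.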
CBFb RUNX1 block: CBF-beta/RUNX1 interaction disruption | Q01196+Q13951 | AlphaScreen CBFb-His/RUNX1-biotin binding, biochemical | Potency, µM (series often up to 59.8 µM), most hits filed as inhibitors | 230,000 tested, under 10 active
Target sequence (Q01196 whole entry, looked up): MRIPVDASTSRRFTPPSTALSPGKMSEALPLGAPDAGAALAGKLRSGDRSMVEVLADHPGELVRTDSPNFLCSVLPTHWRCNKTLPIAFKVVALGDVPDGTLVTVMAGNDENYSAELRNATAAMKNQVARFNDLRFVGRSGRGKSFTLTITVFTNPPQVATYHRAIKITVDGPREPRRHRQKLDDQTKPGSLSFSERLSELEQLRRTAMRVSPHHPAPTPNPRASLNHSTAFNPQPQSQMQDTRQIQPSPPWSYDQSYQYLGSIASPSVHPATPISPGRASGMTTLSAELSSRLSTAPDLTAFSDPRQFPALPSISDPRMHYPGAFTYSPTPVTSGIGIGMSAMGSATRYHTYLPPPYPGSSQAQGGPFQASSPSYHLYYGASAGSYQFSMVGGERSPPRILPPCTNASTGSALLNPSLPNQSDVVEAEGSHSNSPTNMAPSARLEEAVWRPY
Target sequence (Q13951 whole entry, looked up): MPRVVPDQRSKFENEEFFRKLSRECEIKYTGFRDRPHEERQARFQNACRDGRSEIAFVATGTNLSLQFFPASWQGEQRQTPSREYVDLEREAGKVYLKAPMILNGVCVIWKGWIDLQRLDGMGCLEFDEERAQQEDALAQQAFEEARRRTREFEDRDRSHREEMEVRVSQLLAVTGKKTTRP
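His-tagged CBF-beta and biotinylated RUNX1 (30 nM each) were premixed 20 min at room temperature, exposed to compound for 15 min, then given nickel-chelate and streptavidin AlphaScreen beads (50 ng each). After 90 min, AlphaScreen signal was read.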
Vif-APOBEC3F blk: inhibitors of Vif-A3F interaction | HeLa A3F-eYFP + Vif (tagged APOBEC3F with the HIV-1 protein that degrades it), YFP fluorescence increase | Potency, µM (titrated, usually from 46.1 µM) | hit rate 0.2% among 390,000 | AID 602313; note: nearly all actives have a fitted effect of over 65% in size
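HeLa cells stably expressing A3F-eYFP plus Vif, plated and incubated overnight at 37 deg C, then exposed to compounds overnight at 37 deg C. Blocked degradation read as raised yellow fluorescence (Ex 488/Em 500-530).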
Epigenetic derep: epigenetic control regulation, reporter derepression; AID 1865; hit rate 0.2% among 280,000; murine LDR cells, GFP reporter derepression, 30 h; Potency, µM (titrated, usually from 53.9 µM), most hits filed as activators; note: nearly all actives have a fitted effect of over 60% in size
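Murine LDR cells carrying a silenced, genomically integrated CMV-driven GFP reporter were exposed to compound for 30 hours at 37 C. After PBS washes, GFP-positive cells (20–120 um objects) were counted by laser-scanning microplate cytometry.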
TSG101-PTAP inh: blocks PTAP/TSG101 interaction to inhibit HIV-1 budding | Q99816 | Fluorescence polarization, FITC-PTAP peptide / Tsg101 binding | Potency, µM (titrated, usually from 115 µM), hits mostly inhibitors | 340,000 tested, under 10 active | AID 493005; active = well fitted inhibition curve with a large enough effect in the main read-out, with a control signal flat, not every such curve was filed as active; inconclusive = small, poorly fitted or top-dose-only effect, or effect the other way, or a change in a side signal; inactive = no such curve, though single readings can be large or run the other way
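Tsg101 binding domain (10 uM final) was mixed with compound and a FITC-labeled PTAP peptide (50 nM final) in HEPES pH 7.5 buffer with NaCl, Tween 20, EDTA and TCEP; fluorescence polarization was read after 20 min at r.t.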
MBNL1 TRFRET: MBNL1-poly(CUG) RNA binding inhibition confirmed; Potency, µM (titrated, usually from 57.6 µM), most hits filed as inhibitors; shares compounds with MBNL1-CUG inh; hit rate 50% among 140; TR-FRET MBNL1-His / biotin-(CUG)12 binding, 60 min
MBNL1-CUG Alpha: confirmation of MBNL1-(CUG)12 RNA binding inhibitors, orthogonal format; shares compounds with MBNL1-CUG inh; AlphaScreen MBNL1-His / biotin-(CUG)12 binding; Potency, µM (titrated, usually from 57.7 µM), actives largely listed as inhibitors; hit rate 30% among 140; AID 493205
Menin-MLL HTRF: hit in HTRF counterscreen for MBNL1-poly(CUG) binding inhibitors; His-Menin/biotin-MLL peptide TR-FRET counterscreen; shares compounds with MBNL1-CUG inh; hit rate 20% among 120; Potency, µM (series often up to 57.6 µM), actives largely listed as inhibitors; AID 651843
Numbers stand for hits; 0 = inactive; ? = inconclusive; - = no result given; ! = repeats disagree. Unless noted, calls come from the whole dose curve; as a rule, active = well fitted curve in the direction sought with a large enough effect; inconclusive = small, poorly fitted or top-dose-only effect, or another doubt; inactive = no such curve, though single readings can be large; an effect the other way counts as inactive or inconclusive.

SMILES	Vif-APOBEC3G blk	MBNL1-CUG inh	CBFb RUNX1 block	Vif-APOBEC3F blk	Epigenetic derep	TSG101-PTAP inh	others
Cn1cccc1/C=C1\C(=O)NC(=O)N(CCC2=CCCCC2)C1=O	0	0	?	0	0	0
COc1ccc(N2C(=O)NC(=O)/C(=C\c3cn(C)c4ccccc34)C2=O)cc1	0	0	-	22µM	-	?
COc1ccccc1/C=C1\C(=O)NC(=S)N(c2ccccc2)C1=O	0	0	-	0	-	0
CCn1c(NN=O)nc2ccccc21	0	0	?	11µM	?	0
CN(C)c1ccc(N(C)C)cc1	-	-	0	-	-	-
O=C(Nc1nn[nH]n1)c1cccc([N+](=O)[O-])c1	0	?	0	0	0	0
C[C@@H]1O[C@@H](O[C@H]2CC[C@@H](O[C@H]3[C@H](O)C[C@H](c4ccc5c(c4O)C(=O)C4=C(C5=O)[C@@]5(O)C(=O)C[C@](C)(O[C@H]6CC[C@H](O[C@H]7C=CC(=O)[C@H](C)O7)[C@H](C)O6)C[C@@]5(O)C=C4)O[C@@H]3C)O[C@H]2C)C=CC1=O	-	-	0	-	-	-
COc1ccc2nc(NC(=O)CCc3nc(C4=CCN(C)CC4)no3)sc2c1	0	20µM	0	0	0	0	MBNL1 TRFRET=?;MBNL1-CUG Alpha=16µM;Menin-MLL HTRF=?
O=C1/C(=C\c2ccccc2)C[C@@]2(O)[C@H]3Cc4ccc(O)c5c4[C@@]2(CCN3CC2CC2)[C@H]1O5	-	-	0	-	0	-
CCN(CC)c1ccc(/C=C2\C(=O)NC(=S)N(c3ccc(OC)cc3OC)C2=O)o1	0	-	-	11µM	-	?
CCN(CC)c1ccc(N=Cc2c(O)n(Cc3ccccc3)c(=O)[nH]c2=O)cc1	?	0	0	7.9µM!	13µM	?
O=C1NC(=O)N(c2ccccc2F)C(=O)/C1=C/c1ccc(Sc2nc3ccccc3[nH]2)o1	0	-	?	22µM	0	0
ClCCN(CCCl)c1ccc(C=Cc2ccncn2)cc1	0	-	-	22µM	-	0
CC(C)[C@@]1(NC(=O)[C@@H]2C[C@@H]3c4cccc5[nH]cc(c45)C[C@H]3N(C)C2)O[C@@]2(O)C3CCCN3C(=O)[C@H](Cc3ccccc3)N2C1=O (some centres undefined)	-	-	?	-	0	-
ClCCN(CCCl)c1ccc(C=NNc2ncccn2)cc1	0	-	-	0	-	0
O=C(O)CCCCC1SCC2NC(=O)NC21 (centres undefined)	0	0.1µM	1.8µM	0	0	0	MBNL1 TRFRET=0.041µM;MBNL1-CUG Alpha=0.0041µM;Menin-MLL HTRF=0.015µM
Cc1ccc2oc(=O)c(-c3nc4ccc(C)cc4[nH]3)cc2c1	0	-	-	0	16µM	-
CCN1C(=O)/C(=C/c2ccc(N(CC)CC)cc2OC)C(=O)NC1=S	0	0	?	7.9µM	0	0
NC[C@@H]1O[C@H](O[C@H]2[C@H](O)[C@@H](O[C@H]3[C@H](O)[C@H](N)C[C@H](N)[C@H]3O[C@@H]3O[C@H](CO)[C@@H](O)[C@H](O)[C@@H]3N)O[C@H]2CO)[C@@H](N)[C@H](O)[C@@H]1O	-	-	0	-	0	-
O=C(Oc1ccccc1)N(c1ccccc1)c1ccccc1	0	0	?	0	0	0
O=c1[nH]c(=O)n(Cc2ccccc2Cl)c(O)c1/C=C1/C=CC=N1	?	?	0	8.9µM	?	0
CCc1ccc(-n2c(=O)c3sc4ccccc4c3n(CC(=O)NC3CCCC3)c2=O)cc1	0	-	-	0	?	-
O=c1cc(-c2ccc(O)cc2)oc2c([C@H]3O[C@@H](CO)[C@@H](O)[C@@H](O)[C@@H]3O)c(O)cc(O)c12	-	-	0	-	0	-
C=CCn1c(O)c(/C=C2/C=CC=N2)c(=O)[nH]c1=O	?	?	0	0	0	0
COC(=O)Cn1cc(/C=C2\C(=O)NC(=O)N(c3ccc(OC)cc3)C2=O)c2ccccc21	0	0	-	?	-	?
CCCCn1c(O)c(/C=C2/C=CC=N2)c(=O)[nH]c1=O	10µM	?	0	?	0	0
CCC1OC2(C)C(O)C(/C=C/C=C/C=C/c3oc(=O)cc(OC)c3C)OC1(C)C2OC(C)=O (centres undefined)	-	-	0	-	-	-
Cn1cccc1/C=C1\C(=O)NC(=O)N(Cc2ccccc2Cl)C1=O	0	0	0	11µM	0	0
